Measurements: the supplement of paper PMC6555819

Experiments:
Experiment in all cases: PBM binding z-score (relative to random genomic background probes); higher = stronger binding; sequences stand for … in GC…GCGATTGACAGCGTAGAATGAAGG
[1] = test system: FXR:RXRa (NR concentration 270 nM, RXRa partner concentration 90 nM)
In short: (§1)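 Binding z-scores were set against random background probes. The data came from custom Agilent 4×180K protein-binding microarrays carrying double-stranded probes with 34-nt variable regions, incubated 1 h with ligand-free nuclear receptor dimers. Partner-specific antibodies detected binding, and scanned fluorescence was regression-normalized.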

[2] = test system: LXRa:RXRa (NR concentration 270 nM, RXRa partner concentration 90 nM)
In short: as §1

[3] = test system: LXRa homodimer (NR concentration 270 nM)
In short: as §1

[4] = test system: LXRb:RXRa (NR concentration 270 nM, RXRa partner concentration 90 nM)
In short: as §1

[5] = test system: LXRb homodimer (NR concentration 270 nM)
In short: as §1

[6] = test system: PPARa:RXRa (NR concentration 270 nM, RXRa partner concentration 90 nM)
In short: as §1

[7] = test system: PPARg:RXRa (NR concentration 180 nM, RXRa partner concentration 90 nM)
In short: as §1

[8] = test system: PPARg:RXRa 270nM:90nM, anti-RXR (NR concentration 270 nM, RXRa partner concentration 90 nM)
In short: as §1

[9] = test system: PPARg:RXRa 30nM:10nM, anti-RXR (NR concentration 30 nM, RXRa partner concentration 10 nM)
In short: as §1

[10] = test system: PPARg:RXRa 90nM:30nM, anti-RXR (NR concentration 90 nM, RXRa partner concentration 30 nM)
In short: as §1

[11] = test system: PPARg:RXRa DBDmut IVT, anti-RXR (DBD mutation: RXRa K156A/R161A, NR concentration 270 nM, RXRa partner concentration 90 nM)
In short: as §1

[12] = test system: PPARg:RXRa IVT, anti-PPARg (NR concentration 270 nM, RXRa partner concentration 90 nM)
In short: as §1

[13] = test system: PPARg DBDmut:RXRa IVT, anti-PPARg (DBD mutation: PPARg1 K132A/R137A, NR concentration 270 nM, RXRa partner concentration 90 nM)
In short: as §1

[14] = test system: PPARg DBDmut IVT, anti-PPARg (DBD mutation: PPARg1 K132A/R137A, NR concentration 270 nM)
In short: as §1

[15] = test system: PPARg homodimer (NR concentration 180 nM)
In short: as §1

[16] = test system: PXR:RXRa (NR concentration 270 nM, RXRa partner concentration 90 nM)
In short: as §1

[17] = test system: PXR homodimer (NR concentration 270 nM)
In short: as §1

[18] = test system: RARa:RXR (NR concentration 270 nM, RXRa partner concentration 90 nM)
In short: as §1

[19] = test system: RARa homodimer (NR concentration 270 nM)
In short: as §1

[20] = test system: RARb:RXRa (NR concentration 270 nM, RXRa partner concentration 90 nM)
In short: as §1

Sequence | PBM binding z-score [1] | PBM binding z-score [2] | PBM binding z-score [3] | PBM binding z-score [4] | PBM binding z-score [5] | PBM binding z-score [6] | PBM binding z-score [7] | PBM binding z-score [8] | PBM binding z-score [9] | PBM binding z-score [10] | PBM binding z-score [11] | PBM binding z-score [12] | PBM binding z-score [13] | PBM binding z-score [14] | PBM binding z-score [15] | PBM binding z-score [16] | PBM binding z-score [17] | PBM binding z-score [18] | PBM binding z-score [19] | PBM binding z-score [20]
AGAACGAGAGCAATGAGTTGATAGCACGGGTGGC | -0.715 | -0.7 | -0.726 | -0.759 | -0.725 | -0.447 | 0.796 | -0.0173 | -0.196 | 0.0595 | 0.0253 | -0.231 | -0.979 | -0.694 | -1.02 | -0.378 | -0.202 | -0.818 | -0.732 | -0.525
GCCGACAGGTGAAACGCAGGTAACTCAGGGTGGC | -0.479 | 0.0317 | -0.662 | -0.204 | -1.11 | 0.797 | 0.421 | -0.333 | -0.664 | -0.468 | 0.757 | 0.528 | -0.976 | -1.57 | -0.704 | -0.343 | -0.71 | 0.331 | -1.11 | 0.705
CCTTACGGGTCACGAGGTTATAGCGCGACGAGCG | 7 | 4.91 | 0.435 | 3.79 | -0.01 | 6.01 | 7.42 | 6.71 | 3.03 | 5.28 | 3.89 | 5.36 | 1.53 | 2.01 | 3.21 | 4.57 | 0.486 | 6.3 | 1.06 | 4.56
GGAACGAGGGCATTGGAGTTGATAGCATGGCGAT | 0.624 | 1.25 | -0.304 | -0.0971 | -0.75 | 1.36 | 0.831 | 0.611 | -0.313 | -0.0775 | 3.13 | 1.96 | -0.193 | -0.133 | 0.272 | 2.48 | 0.836 | 0.409 | -0.598 | 1.72
GTTAGTTGGTCAGTAAAAGGTCACACACCGGTCG | 3.73 | 4.28 | 5.17 | 3.94 | 1.41 | 4.6 | 3.42 | 4.81 | 2.66 | 4.18 | 2.02 | 3.66 | 1.57 | 0.79 | 5.74 | 5.26 | 1.74 | 6.27 | 3.99 | 4.39
TAGCCTAGGTCATTGGGCCAGTTTAGTACGCATC | 4.25 | 3.21 | 0.757 | 2.35 | 0.194 | 3.88 | 3.49 | 3.27 | 0.719 | 2.06 | 2.53 | 3.45 | -0.6 | 0.202 | 0.893 | 1.71 | -0.11 | 2.11 | -0.422 | 3.52
ATCTCTAGGTAAGACACAGTTCAGTGAAGAACGC | 0.376 | 1.1 | 1.08 | 0.767 | 1.15 | 0.964 | 1.03 | 1.98 | 0.784 | 1.72 | 2.01 | 1.34 | 1.21 | 1.33 | 1.82 | 1.31 | 1.06 | 0.786 | 1.69 | 0.924
GTACCAAGGTGAATAGGTCGCTGATGAGTAGGCG | 0.713 | 0.531 | -0.254 | 0.0295 | -0.695 | 1.95 | 1.48 | 1.74 | 0.17 | 1.14 | 1.89 | 2.89 | -0.721 | -0.6 | 0.508 | 0.271 | -0.637 | 1.34 | -0.0761 | 2.07
CGAACTAGGTCCAGGACAGTGAATCTCCGCACGC | -0.204 | -0.571 | -0.353 | -0.95 | -0.661 | -0.195 | 0.3 | -0.587 | -0.632 | -0.449 | 2.08 | 0.856 | -0.489 | -1.24 | -0.302 | -0.535 | -0.312 | -0.417 | -0.0938 | 0.00636
CAAGCTAGGTCACAGAGGTCAAAGTCCGTGCGTA | 7.59 | 6.83 | 7.42 | 6.28 | 1.9 | 5.99 | 6.86 | 6.52 | 3.68 | 5.83 | 5.16 | 5.87 | 0.564 | 0.34 | 6.23 | 6.96 | 12.1 | 8.03 | 2.55 | 5.47
CAAACTAGGTCACAGAGGTAAAAGTCCGTGCGTA | 4.42 | 3.37 | 0.644 | 2.58 | 0.501 | 5.38 | 9.21 | 7.63 | 5.5 | 7.27 | 8.62 | 8.89 | 3.39 | 1.6 | 2.55 | 2.53 | 0.79 | 3.47 | 0.948 | 4.35
CGCCAAAGTTCAACTAAGGTAACGTAAAGCACGC | 5.71 | 6.43 | 4.61 | 4.35 | 2.19 | 5.16 | 4.03 | 5.02 | 1.67 | 3.91 | 0.771 | 1.55 | 0.546 | 0.253 | 3.81 | 5.66 | 5.04 | 4.28 | 2.96 | 5.16
GCATATAGGTAATACAAGGTGGAAGTCCGATTGT | 0.184 | 0.265 | -0.224 | -0.272 | -0.619 | 0.775 | 0.978 | 0.953 | 0.435 | 0.586 | 4.14 | 2.47 | 1.2 | 0.302 | -0.138 | 0.192 | 0.041 | 0.731 | 0.593 | 0.0105
TAGCCTAGGTCAATCAGGGGCCAGTATAGAAAGC | 3.77 | 2.77 | 0.313 | 2.59 | 0.0516 | 3.34 | 2.24 | 2.28 | 0.674 | 1.76 | 1.74 | 2.75 | -0.205 | 0.00211 | 1.32 | 2.04 | -0.411 | 3.2 | -0.673 | 3.89
